Experimental data: PubChem BioAssay (Tox21)
Results filed as inconclusive are left out. A number with no mark means an inactive call. The call rests on the fitted dose curve.

molecular target: Progesterone receptor (Homo sapiens) (UniProt P06401); experiment: qHTS assay to identify small molecule agonists of the progesterone receptor (PR) signaling pathway (AID 1346784); conditions: PR-UAS-bla HEK293T, beta-lactamase FRET ratio, 16 h; series mostly up to 92.4 µM; activation: at the top concentration; further: nearly all actives have a fitted effect of over 30% in size
Sequence (P06401 whole entry, looked up): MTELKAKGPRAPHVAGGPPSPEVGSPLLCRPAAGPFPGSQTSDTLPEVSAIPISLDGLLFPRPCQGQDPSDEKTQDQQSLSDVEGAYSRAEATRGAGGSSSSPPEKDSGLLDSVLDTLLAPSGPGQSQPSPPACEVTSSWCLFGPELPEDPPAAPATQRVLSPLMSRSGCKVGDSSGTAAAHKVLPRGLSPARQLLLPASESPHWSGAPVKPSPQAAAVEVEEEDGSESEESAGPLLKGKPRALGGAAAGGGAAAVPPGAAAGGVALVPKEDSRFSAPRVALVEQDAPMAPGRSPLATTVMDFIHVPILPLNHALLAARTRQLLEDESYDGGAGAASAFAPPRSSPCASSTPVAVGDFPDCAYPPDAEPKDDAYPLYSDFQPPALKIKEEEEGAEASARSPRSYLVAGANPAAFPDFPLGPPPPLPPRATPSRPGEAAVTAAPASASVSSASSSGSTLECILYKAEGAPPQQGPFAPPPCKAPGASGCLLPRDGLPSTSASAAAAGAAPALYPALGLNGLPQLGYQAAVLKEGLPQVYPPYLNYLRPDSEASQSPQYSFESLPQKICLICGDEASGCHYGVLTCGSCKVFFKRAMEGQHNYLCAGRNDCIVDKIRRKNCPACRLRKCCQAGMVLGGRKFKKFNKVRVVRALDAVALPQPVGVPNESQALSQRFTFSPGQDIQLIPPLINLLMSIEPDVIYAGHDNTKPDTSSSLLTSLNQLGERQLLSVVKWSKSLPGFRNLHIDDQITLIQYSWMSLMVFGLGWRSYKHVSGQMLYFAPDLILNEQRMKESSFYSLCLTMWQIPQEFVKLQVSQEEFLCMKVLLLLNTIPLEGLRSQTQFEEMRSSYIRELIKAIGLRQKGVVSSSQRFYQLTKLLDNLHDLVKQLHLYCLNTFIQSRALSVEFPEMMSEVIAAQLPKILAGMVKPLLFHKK
Excerpt: U.S. Tox21 Program National Center for Advancing Translational Sciences [NCATS] NIH Chemical Genomics Center [NCGC] U.S. Environmental Protection Agency [EPA] National Institutes of Environmental Health Sciences [NIEHS] National Toxicology Program [NTP] U.S. Food and Drug Administration [FDA] […] Endocrine disrupting chemicals (EDCs) and their interactions with steroid hormone receptors like PR causes disruption of normal endocrine function. To identify the compounds that activate PR signaling, a PR-UAS-bla GripTite cell line i.e. PR-UAS-bla HEK 293T (Invitrogen, Carlsbad, CA, USA) containing a beta-lactamase reporter gene under the control of an Upstream Activator Sequence (UAS) was used to screen Tox21 10K compound library.
Tox21 Assay Protocol Summary: PR-UAS-bla HEK 293T cells were dispensed at 3,000 cells/5 uL of assay medium containing 2% charcoal stripped FBS per well into black wall/clear-bottom 1536-well plates using a Multidrop Combi (ThermoFisher Scientific, Waltham, MA) dispenser. After the assay plates were incubated at a 37C and 5% CO2 for 6hr, 23 nL of compounds dissolved in DMSO, positive controls or DMSO only was transferred to the assay plate by a Pintool station (Kalypsys, San Diego, CA). The plates were incubated at 37C and 5% CO2 for 16hr. Then 1 uL of LiveBLAzer B/G FRET substrate was added using a BioRAPTR FRD (Flying Reagent Dispenser, Aurora Discovery, San Diego, CA). After the plates were incubated at room temperature for 2 hours, fluorescence intensity was measured by an Envision plate reader (PerkinElmer, Shelton, CT).
On the % scale 0 is the no-effect control and ±100 the full control effect.

| SMILES | activation |
| --- | --- |
| CCCc1ncc(C(=O)O)s1 | -0.967% [at 42.5 µM] |
| CCCCCCCCS(=O)(=O)O | 0.331% |
| CCO/C=C1\N=C(c2ccccc2)OC1=O | 1.03% |
| Cc1ccc(O)c(C(=O)c2ccccc2)c1 | 0.563% |
| Cc1ccc(OC(=O)CC(C)C)cc1 | 0.0319% |
| O=C(OOC(=O)c1ccccc1)c1ccccc1 | -1.69% [at 42.5 µM] |
| CCCCc1ccc(Cl)cc1 | -0.114% |
| N#Cc1ccccc1C#N | -0.223% |
| CCOC(=O)CC(C(C)=O)C(C)=O | 0.192% |
| CC(C)(C)c1ccc(N)cc1 | 2.49% |
| CC(=O)/C=C/C=C1/C2CCC(C2)C1(C)C (stereo not given) | 1.07% [at 42.5 µM] |
| COCCCOc1cc(C[C@@H](C[C@H](N)[C@@H](O)C[C@H](C(=O)NCC(C)(C)C(N)=O)C(C)C)C(C)C)ccc1OC | 0.818% [at 42.5 µM] |
| O=S(=O)(O)c1ccc(Cl)cc1 | -1.37% |
| CCCCCCCCCCCCCCCC/C=C/C1CC(=O)OC1=O (stereo not given) | -0.0698% [at 42.5 µM] |
| c1coc(Cn2cccc2)c1 | -0.136% |
| CC(=O)c1c(C)cc(C(C)(C)C)cc1C | -3.15% |
| O=C(O)/C=C(\CC(=O)O)C(=O)O | 2.76% [at 42.5 µM] |
| COC(=O)C(c1ccccc1Cl)N1CCc2sccc2C1 (stereo not given) | 0.237% [at 42.5 µM] |
| COc1ccccc1N1CCN(CC(O)COc2cc(OC)c(OC)c(OC)c2)CC1 (stereo not given) | 2.31% [at 42.5 µM] |
| CCCCCCCC(=O)N(C)C | 0.416% |

| SMILES | activation |
| --- | --- |
| O=C(CCBr)N1CCN(C(=O)CCBr)CC1 | 0.731% [at 42.5 µM] |
| CCCCCCCOC(C)=O | -2.68% |
| CCCCCCC(O)CO (stereo not given) | -0.739% |
| NC[C@H]1O[C@H](O[C@H]2[C@H](O)[C@@H](O[C@H]3O[C@H](CO)[C@@H](O)[C@H](N)[C@H]3O)[C@H](N)C[C@@H]2N)[C@H](N)[C@@H](O)[C@@H]1O | -1.56% [at 19 µM] |
| CCCCCCCCCCCBr | -0.38% [at 42.5 µM] |
| CC[N+](C)(CC)CC | -0.147% |
| CC(C)C(=O)Nc1cccc(C2CN3CCSC3=N2)c1 (stereo not given) | 0.527% [at 42.5 µM] |
| CC(=O)Nc1ccc(OCCOCCOc2ccc(NC(C)=O)cc2)cc1 | -1.37% [at 42.5 µM] |
| Nc1nc(Cl)cc(Cl)n1 | -2.5% |
| Cc1ccccc1C#N | 0.937% |
| O=S(=O)(O)CC(O)CCl (stereo not given) | -0.137% |
| COc1cc(C(=O)NC2CCCNC2)cc(OC)c1OC (stereo not given) | -0.309% [at 42.5 µM] |
| O=Cc1ccc(C(=O)O)cc1 | 1.14% |
| CC(C)C[P+](C)(CC(C)C)CC(C)C | -0.158% |
| CCCCC(O)/C=C(C)/C=C/C=C/C(=O)N1CCCC1=O (stereo not given) | 1.13% [at 42.5 µM] |
| Cc1nnc(C(=O)NC(C)(C)c2nc(C(=O)NCc3ccc(F)cc3)c(O)c(=O)n2C)o1 | -0.467% [at 42.5 µM] |
| Nc1ccc(C(=O)NCC(=O)O)cc1 | -0.935% [at 42.5 µM] |
| Clc1cc(Cl)c(Cl)c(Cl)c1Cl | 0.586% |
| C=CCN(CC=C)CC=C | 0.25% |
| COc1cc(NS(=O)(=O)c2ccc(N)cc2)ncn1 | 1.77% [at 42.5 µM] |
